Among the test systems are RPMI-8226 leukemia; OVCAR-8 ovarian; OVCAR-5 ovarian; OVCAR-4 ovarian; SK-OV-3 ovarian; IGROV1 ovarian; HS 578T breast; NCI/ADR-RES ovarian; T-47D breast; BT-549 breast; MDA-MB-435 melanoma; SW-620 colon; MCF7 breast; HCT-116 colon; HCC-2998 colon; KM12 colon; MDA-MB-468 breast; OVCAR-3 ovarian.
Assay in all cases: NCI-60 one-dose screen, 48 h (100 = growth as untreated, 0 = no growth, -100 = all killed)
What all share (conditions): 10 µM

The panel holds about 83,000 compounds, 20% with a hit somewhere; the sample as a whole holds those more often.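 Compound tested at a single concentration for 48 hours in 96-well plates; a percent growth value below 10 was scored as active.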 Values without a mark were called inactive. Active and inactive are the calls of the source.

Turning to `Cc1ccc(-c2nc3ccc(C(=O)N=Nc4c(O)[nH]c5ccc(Br)cc45)cc3[nH]2)cc1`, the growth is 49.6% in the test on RPMI-8226 leukemia; 39.9% in the test with OVCAR-8 ovarian; 62.8% in the test with OVCAR-5 ovarian; 45.7% with OVCAR-4 ovarian; 96.1% in the test on SK-OV-3 ovarian; 87.4% in the test with IGROV1 ovarian. Also, the growth in the test with HS 578T breast is 94.1%; in the test with NCI/ADR-RES ovarian, 99.7%; with T-47D breast it was 84.7%; in the test on BT-549 breast, 138%; in the test on MDA-MB-435 melanoma it was 57.9%; in the test on SW-620 colon it was 7.03% (active). The growth in the test on MCF7 breast was 21.7%; in the test with HCT-116 colon it was 26.3%; in the test on HCC-2998 colon, 20.5%; with KM12 colon, 32.6%; in the test with MDA-MB-468 breast it was 62.5%.

With `Cc1ccc(-c2nc3ccc(C(=O)N=Nc4c(O)[nH]c5ccc(Cl)cc45)cc3[nH]2)cc1`, the growth in the test on RPMI-8226 leukemia was 32.6%; in the test with OVCAR-8 ovarian, -33.9% (active); in the test with OVCAR-5 ovarian, 18.2%; in the test on OVCAR-4 ovarian it was -63.6% (active); with SK-OV-3 ovarian, 30.7%; in the test with IGROV1 ovarian, 18.1%. Besides, the growth in the test on OVCAR-3 ovarian was -47.2% (active); with HS 578T breast it was -0.441% (active); with NCI/ADR-RES ovarian, 54.1%; with T-47D breast, -4.44% (active); with BT-549 breast it was -1.74% (active); in the test on MDA-MB-435 melanoma, -61.5% (active). The growth in the test with SW-620 colon is -34% (active); with MCF7 breast, -26.9% (active); with HCT-116 colon, 0.963% (active); in the test on KM12 colon it was 4.98% (active); with MDA-MB-468 breast, -75% (active).

On to `O=C1Nc2cc(-c3ccc(NC(=O)c4cccc([N+](=O)[O-])c4)cc3)ccc2/C1=C/c1ccc[nH]1`, for which the growth with RPMI-8226 leukemia is 82.9%; with OVCAR-8 ovarian it was 90.4%; with OVCAR-5 ovarian it was 99.6%; with OVCAR-4 ovarian, 52.3%; in the test with SK-OV-3 ovarian, 115%; in the test on IGROV1 ovarian, 95.7%. Besides, the growth with OVCAR-3 ovarian is 99.4%; in the test with HS 578T breast, 108%; in the test with T-47D breast, 27.5%; in the test on BT-549 breast, 120%; in the test with MDA-MB-435 melanoma, 105%; in the test on SW-620 colon it was 79.8%. The growth in the test with MCF7 breast was 2.65% (active); in the test with HCT-116 colon, 103%; in the test on HCC-2998 colon, 62.2%; in the test with KM12 colon it was 14.5%; in the test with MDA-MB-468 breast, -10.9% (active).

`CN1CCN(c2ccc(Nc3nc(NCCCNC(=O)c4ccc(Cl)cc4)c4sccc4n3)cc2)CC1`: the growth was 48.5% in the test on RPMI-8226 leukemia; 67.9% in the test on OVCAR-8 ovarian; 90.8% in the test on OVCAR-5 ovarian; 70.6% with OVCAR-4 ovarian; 103% with SK-OV-3 ovarian; 88.3% with IGROV1 ovarian. In addition, the growth in the test on OVCAR-3 ovarian is 109%; in the test on HS 578T breast it was 78.8%; with NCI/ADR-RES ovarian, 91.6%; in the test on T-47D breast it was 41.9%; with MDA-MB-435 melanoma, 86.2%; in the test with SW-620 colon it was 93%. In addition, the growth with MCF7 breast was 49.1%; in the test with HCT-116 colon it was 15.1%; in the test on HCC-2998 colon, 91.3%; in the test with KM12 colon it was 68.7%; in the test on MDA-MB-468 breast, 68.3%.

Take `O=C(N/N=C/c1ccc(B(O)O)o1)c1[nH]c2ccc(Br)cc2c1-c1ccccc1`: the growth was 28.2% in the test with RPMI-8226 leukemia; 14.1% in the test with OVCAR-8 ovarian; 43.5% in the test on OVCAR-5 ovarian; 56.1% in the test on OVCAR-4 ovarian; 25.5% with SK-OV-3 ovarian; 51.8% in the test on IGROV1 ovarian. For the same compound, the growth was 14% in the test with OVCAR-3 ovarian; 0.269% (active) with HS 578T breast; -34.6% (active) in the test on NCI/ADR-RES ovarian; 36.4% in the test with T-47D breast; -53.2% (active) with MDA-MB-435 melanoma; 26.2% in the test with SW-620 colon. The growth is 13.8% in the test on MCF7 breast; 7.23% (active) in the test with HCT-116 colon; 8.58% (active) in the test with HCC-2998 colon; 15.4% in the test on KM12 colon; -3.94% (active) in the test with MDA-MB-468 breast.

Regarding `CN(C)c1cccc2c(S(=O)(=O)Nc3cccc(-c4csc(NC(=O)CCCCCN5CCN(c6cc7c(cc6F)C(=O)N(C6CCC(=O)NC6=O)C7=O)CC5)n4)c3)cccc12` (stereo not drawn), the growth is 50.7% with RPMI-8226 leukemia; 94.6% in the test on OVCAR-8 ovarian; 105% in the test with OVCAR-5 ovarian; 66.6% with OVCAR-4 ovarian; 86.9% in the test with SK-OV-3 ovarian; 96.3% with IGROV1 ovarian. Moreover, the growth in the test with OVCAR-3 ovarian was 99.8%; in the test on HS 578T breast, 70.4%; with NCI/ADR-RES ovarian, 98.4%; with T-47D breast, 74.7%; in the test on BT-549 breast, 85.6%; in the test with MDA-MB-435 melanoma, 95.2%. For the same compound, the growth with SW-620 colon was 98.6%; in the test on MCF7 breast, 73.5%; in the test with HCC-2998 colon, 111%; in the test on KM12 colon it was 104%; in the test with MDA-MB-468 breast, 59.7%.

Turning to `COc1ccc(N(C)c2cc(C#N)nc3ccccc23)cc1/C=C/C(=O)NO`, the growth was 5.81% (active) in the test on RPMI-8226 leukemia; -37.9% (active) in the test with OVCAR-8 ovarian; -46.2% (active) in the test on OVCAR-5 ovarian; 7.41% (active) with OVCAR-4 ovarian; -22.7% (active) in the test on SK-OV-3 ovarian; -57.4% (active) in the test with IGROV1 ovarian. Further, the growth in the test with OVCAR-3 ovarian is -43.4% (active); with HS 578T breast, -18.2% (active); in the test with T-47D breast, -10.8% (active); in the test with BT-549 breast, -49.4% (active); in the test with MDA-MB-435 melanoma it was -70.5% (active); in the test on SW-620 colon it was -37.5% (active). In addition, the growth with MCF7 breast is -20.8% (active); in the test on HCT-116 colon, -9.52% (active); with HCC-2998 colon, -94.8% (active); in the test on KM12 colon it was -37.1% (active); in the test with MDA-MB-468 breast, -86.1% (active).

Take `COc1ccc2nc(Nc3cccc(NC(=O)c4ccc(CN5CCN(C)CC5)c(C(F)(F)F)c4)c3)ccc2c1`: the growth is -33% (active) in the test with RPMI-8226 leukemia; -38.1% (active) in the test on OVCAR-8 ovarian; -75% (active) in the test on OVCAR-5 ovarian; -27.1% (active) in the test with OVCAR-4 ovarian; -48.8% (active) in the test on SK-OV-3 ovarian; -69.8% (active) in the test on IGROV1 ovarian. In addition, the growth in the test with OVCAR-3 ovarian is -36% (active); in the test with HS 578T breast it was -23.1% (active); in the test with T-47D breast, -25.9% (active); with BT-549 breast it was -45.8% (active); in the test with MDA-MB-435 melanoma, -96% (active); with SW-620 colon, -89.7% (active). The growth in the test with MCF7 breast was -97.1% (active); in the test with HCT-116 colon it was -15.3% (active); with HCC-2998 colon, -99.4% (active); with KM12 colon, -68.1% (active); in the test with MDA-MB-468 breast, -97.1% (active).

Regarding `O=C(Nc1ccc(F)c(Cl)c1)c1cc(-c2ccc(F)cc2F)ccc1O`, the growth was -28.6% (active) in the test on RPMI-8226 leukemia; 6.82% (active) in the test with OVCAR-8 ovarian; 0.459% (active) in the test on OVCAR-5 ovarian; 12.9% in the test with OVCAR-4 ovarian; -5.38% (active) in the test on SK-OV-3 ovarian; 16.4% in the test on IGROV1 ovarian. Further, the growth with HS 578T breast was -3% (active); in the test on NCI/ADR-RES ovarian, -15.1% (active); with T-47D breast, -6.69% (active); in the test with BT-549 breast, -37.6% (active); in the test with MDA-MB-435 melanoma, 0.745% (active); in the test on SW-620 colon, 6.07% (active). Further, the growth with MCF7 breast is -16.1% (active); in the test with HCT-116 colon, 9.19% (active); with HCC-2998 colon, 4.97% (active); in the test with KM12 colon it was -16% (active); in the test with MDA-MB-468 breast, -44.4% (active).

For the origin of these results see PubChem BioAssay (NCI).
